Assay [1] addresses Catechol O-methyltransferase (Homo sapiens) (UniProt P21964). Nature of the assay: Confirmatory Screen for Target Class Profiling of Small Molecule Inhibitors of Methyltransferases (AID 1745852; calls by dose curve; further: potency means the concentration at half of the fitted maximal effect; on activity change, negative = inhibition: on the % scale 0 is the no-effect control and ±100 the full control effect). As to conditions: MTase-Glo luminescence, SAH detection, recombinant enzyme; measured here: COMT max response; stronger effect = lower value.
For assay [2], the target named is Guanidinoacetate N-methyltransferase (Homo sapiens) (UniProt Q14353). The description is as above. The settings on record: MTase-Glo luminescence, SAH detection, recombinant enzyme; activity change, negative = inhibition: at 57.3 µM (top of the series) unless noted.
Assay [3] deals with Nicotinamide N-methyltransferase (Homo sapiens) (UniProt P40261). Described as above. The settings on record: MTase-Glo luminescence, SAH detection, recombinant enzyme; measured here: NNMT max response; stronger effect = lower value.
Nicotinamide N-methyltransferase (Homo sapiens), sequence (P40261 whole entry, looked up): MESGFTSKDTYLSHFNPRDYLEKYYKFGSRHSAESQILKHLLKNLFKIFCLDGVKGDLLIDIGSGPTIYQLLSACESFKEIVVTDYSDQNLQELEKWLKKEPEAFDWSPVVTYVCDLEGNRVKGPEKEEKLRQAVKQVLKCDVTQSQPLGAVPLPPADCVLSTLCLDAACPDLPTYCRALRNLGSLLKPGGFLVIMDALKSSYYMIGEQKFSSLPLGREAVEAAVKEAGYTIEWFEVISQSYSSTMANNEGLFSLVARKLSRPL
In assay [4] the target is Phenylethanolamine N-methyltransferase (Homo sapiens) (UniProt P11086). The description is as above. As to conditions: MTase-Glo luminescence, SAH detection, recombinant enzyme; measured here: PNMT max response; stronger effect = lower value.
Phenylethanolamine N-methyltransferase (Homo sapiens), sequence (P11086 whole entry, looked up): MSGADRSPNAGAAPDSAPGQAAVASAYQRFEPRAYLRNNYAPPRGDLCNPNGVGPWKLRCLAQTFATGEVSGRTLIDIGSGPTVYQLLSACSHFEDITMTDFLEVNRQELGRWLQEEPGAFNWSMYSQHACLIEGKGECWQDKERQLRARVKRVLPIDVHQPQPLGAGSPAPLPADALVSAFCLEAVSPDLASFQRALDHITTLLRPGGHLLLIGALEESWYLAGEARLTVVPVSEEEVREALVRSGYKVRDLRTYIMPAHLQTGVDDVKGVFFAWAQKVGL
Assay [5] has as its target Glutathione peroxidase 1 (Homo sapiens) (UniProt P07203). Nature of the assay: Primary qHTS Assay for Inhibitors of Recombinant Selenoprotein Glutathione Peroxidase 1 (GPX1) (AID 1845191). Further: nearly all actives have a fitted effect of over 65% in size. Further: potency means the concentration at half of the fitted maximal effect. As to conditions: recombinant GPX1, GR-coupled NADPH fluorescence, 15 min; series mostly up to 48.8 µM. The method in brief:
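10 nM GPX1 + cpd, 30 min RT; start w/ 1 mM GSH, 0.5 mM cumene hydroperoxide, 0.5 mM NADPH, 100 nM GR, 0.01% BSA; buffer 50 mM Tris-HCl pH 7.5, 2 mM EDTA, 150 mM NaCl; Fl 340/450, 0 & 15 min.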

In assay [6] the target is Phospholipid hydroperoxide glutathione peroxidase GPX4 (Homo sapiens) (UniProt P36969). Nature of the assay: Primary qHTS Assay for Inhibitors of Recombinant Selenoprotein Glutathione Peroxidase 4 (GPX4) (AID 1845192). Further: nearly all actives have a fitted effect of over 65% in size. Further: potency means the concentration at half of the fitted maximal effect. On activity change, negative = inhibition: on the % scale 0 is the no-effect control and ±100 the full control effect. As to conditions: recombinant GPX4, GR-coupled NADPH fluorescence, 15 min; series mostly up to 50 µM. The method in brief:
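NADPH consumption, followed by fluorescence at 340/450 nm between 0 and 15 min, reports GPX4 activity via coupled glutathione reductase (100 nM). Enzyme 200 nM was pre-exposed to compound 30 min; 0.5 mM cumene hydroperoxide and 1 mM GSH served as substrates.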

Assay [7] deals with Luciferin 4-monooxygenase (Photinus pyralis) (UniProt P08659). Description: Primary firefly luciferase (FLuc) qHTS assay for identification of artifact compounds. (AID 1845220). Further: nearly all actives have a fitted effect of over 60% in size.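 On activity change, negative = inhibition: plate controls were DMSO vehicle for no effect and no enzyme for full effect.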 The settings on record: purified firefly luciferase, luminescence, 5 min; series mostly up to 54.1 µM. The procedure, abridged: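 Cell-free, 1536-well qHTS. Buffer pH 7.6 with 0.01% Tween-20 and 0.05% BSA; 10 uM D-luciferin, 10 uM ATP; 10 nM P. pyralis luciferase; luminescence after 5 min.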

A short description of assay [8]: Primary fluorescence-based thiol-reactive (MSTI) qHTS assay for identification of artifact compounds. (AID 1845221). Further: nearly all actives have a fitted effect of over 65% in size. Further: potency means the concentration at half of the fitted maximal effect. The settings on record: MSTI thiol-reactivity probe, 1 h; series mostly up to 53.8 µM. The procedure, abridged:
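MSTI probe at 4 uM final in 2% DMSO/PBS pH 7.4; compounds, 1 h at room temperature in dark. Fluorescence Ex/Em 525/598 nm, normalised to Acetyl-MSTI and MSTI, fitted to 4-parameter Hill.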

The subject of assay [9] is Nanoluciferase (engineered Oplophorus gracilirostris luciferase). Nature of the assay: Primary Nanoluciferase (NLuc) qHTS assay for identification of artifact compounds. (AID 1845222).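 Further: 0% = DMSO and -100% = no enzyme.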 The settings on record: NLuc-conditioned medium, Nano-Glo luminescence, 5 min; series mostly up to 54.1 µM. The procedure, abridged: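 Compounds are pinned into diluted (1:55) conditioned medium of NLuc-expressing S16 cells and held 15 min at room temperature protected from light. Nano-Glo substrate follows, and luminescence is read 5 min later.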

The nature of assay [10]: Primary redox qHTS assay for identification of artifact compounds. (AID 1845223). As to conditions: Amplex Red/HRP redox cycling with DTT, fluorescence; series mostly up to 53.8 µM. The procedure, abridged: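 Amplex Red (25 uM) and HRP (250 mU/mL) in HBSS, with compounds for 15 min, then 250 uM DTT for 30 min, room temperature, dark. Fluorescence 525/598 nm read; normalized to DMSO and 10 uM DA3003; Hill fit.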

A short description of assay [11]: Quantitative High-Throughput drug screen in 47 multiple myeloma cell lines against the NCATS MIPE library collection: Delta47_JCRB cell viability assay (AID 1918925; further: nearly all actives have a fitted effect of over 45% in size; further: potency means the concentration at half of the fitted maximal effect). As to conditions: Delta47 myeloma viability, CellTiter-Glo ATP, 48 h; series mostly up to 45.8 µM. The method in brief: (§1)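 CellTiter-Glo luminescence (ATP) after 48 h compound exposure, 37C/5% CO2; 500 cells/well; MIPE 4.0 approved/investigational drugs pinned in; DMSO = 100%, media only = 0% viability.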

The nature of assay [12]: Quantitative High-Throughput drug screen in 47 multiple myeloma cell lines against the NCATS MIPE library collection: AMO1_DSMZ cell viability assay (AID 1918927; further: nearly all actives have a fitted effect of over 30% in size; further: potency means the concentration at half of the fitted maximal effect). The settings on record: AMO1 myeloma cells viability, CellTiter-Glo ATP luminescence, 48 h; series mostly up to 45.8 µM. The procedure, abridged: as §1
The nature of assay [13]: Quantitative High-Throughput drug screen in 47 multiple myeloma cell lines against the NCATS MIPE library collection: ARP1_JJKsccF8 cell viability assay (AID 1918928; further: nearly all actives have a fitted effect of over 40% in size; further: potency means the concentration at half of the fitted maximal effect). The settings on record: ARP1 myeloma cells viability, CellTiter-Glo ATP, 48 h; series mostly up to 45.8 µM. The procedure, abridged:
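Myeloma cells at 500 per well in 1536-well format treated with MIPE 4.0 library by pin transfer for 48 h at 37C, 5% CO2. Viability from ATP luminescence (CellTiter-Glo), normalized to DMSO (100%) and media-only (0%) wells.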

Assay [14] is described as follows: Quantitative High-Throughput drug screen in 47 multiple myeloma cell lines against the NCATS MIPE library collection: ARD_JJKsccE7 cell viability assay (AID 1918929; further: potency means the concentration at half of the fitted maximal effect). The settings on record: ARD myeloma cell line viability, CellTiter-Glo, 48 h; series mostly up to 45.8 µM. The method in brief:
as §1

The nature of assay [15]: Quantitative High-Throughput drug screen in 47 multiple myeloma cell lines against the NCATS MIPE library collection: FR4_PLB cell viability assay (AID 1918924; further: nearly all actives have a fitted effect of over 35% in size; further: potency means the concentration at half of the fitted maximal effect). The settings on record: FR4_PLB myeloma cells viability, CellTiter-Glo ATP, 48 h; series mostly up to 45.8 µM. The method in brief: (§2)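 Primary qHTS used for cherry-picking: cells at 500/well, library compounds for 48 h (37C, 5% CO2), luminescent ATP assay.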

Assay [16] in a line: Quantitative High-Throughput drug screen in 47 multiple myeloma cell lines against the NCATS MIPE library collection: Karpas620_DSMZ cell viability assay (AID 1918959). Further: nearly all actives have a fitted effect of over 30% in size. Further: potency means the concentration at half of the fitted maximal effect. As to conditions: Karpas620 myeloma viability, CellTiter-Glo ATP luminescence, 48 h; series mostly up to 45.8 µM. The method in brief: as §2
A short description of assay [17]: Quantitative High-Throughput drug screen in 47 multiple myeloma cell lines against the NCATS MIPE library collection: EJM_DSMZ cell viability assay (AID 1918926; further: nearly all actives have a fitted effect of over 30% in size; further: potency means the concentration at half of the fitted maximal effect). As to conditions: EJM myeloma cell viability, CellTiter-Glo ATP, 48 h; series mostly up to 45.8 µM. The procedure, abridged: as §1

The values below come from PubChem BioAssay (NCATS).

Structures are written as SMILES. Several values for one entry are separate records, joined by “and”; a condition that tells them apart may be missing. Equal entries are not always repeated. Records with an inconclusive call do not appear. More than one record can exist for a structure, and the calls need not agree. Activity calls are given as the source filed them. Unless noted, the call rests on the fitted dose curve; in most records, active means well fitted curve in the direction sought with a large enough effect; inconclusive means small, poorly fitted or top-dose-only effect, or another doubt; inactive means no such curve, though single readings can be large; an effect the other way counts as inactive or inconclusive.

Phospholipid hydroperoxide glutathione peroxidase GPX4 (Homo sapiens), sequence (P36969 whole entry, looked up): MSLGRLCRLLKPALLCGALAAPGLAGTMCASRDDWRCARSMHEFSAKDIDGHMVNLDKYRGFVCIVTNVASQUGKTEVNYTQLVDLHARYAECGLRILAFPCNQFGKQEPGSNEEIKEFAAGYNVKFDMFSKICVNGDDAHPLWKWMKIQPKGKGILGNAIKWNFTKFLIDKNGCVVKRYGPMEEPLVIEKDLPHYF
Catechol O-methyltransferase (Homo sapiens), sequence (P21964 whole entry, looked up): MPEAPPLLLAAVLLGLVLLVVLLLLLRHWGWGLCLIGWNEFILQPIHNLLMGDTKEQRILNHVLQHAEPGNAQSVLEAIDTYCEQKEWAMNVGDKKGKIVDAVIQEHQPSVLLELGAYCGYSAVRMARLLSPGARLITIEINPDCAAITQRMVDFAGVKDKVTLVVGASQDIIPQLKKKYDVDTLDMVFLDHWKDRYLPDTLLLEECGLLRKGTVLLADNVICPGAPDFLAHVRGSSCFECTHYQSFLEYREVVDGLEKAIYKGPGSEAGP
Glutathione peroxidase 1 (Homo sapiens), sequence (P07203 whole entry, looked up): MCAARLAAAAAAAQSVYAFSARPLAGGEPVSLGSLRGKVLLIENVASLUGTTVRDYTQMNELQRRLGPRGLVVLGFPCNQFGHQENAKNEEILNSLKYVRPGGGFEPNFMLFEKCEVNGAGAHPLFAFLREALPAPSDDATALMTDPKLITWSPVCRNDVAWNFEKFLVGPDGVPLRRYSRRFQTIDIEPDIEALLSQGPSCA

In the case of `NC1(Cc2ccc(Cl)cc2)CCN(c2ncnc3[nH]ccc23)CC1`, the activity was -4.59% in assay [1], -26.7% in assay [3] and -31.7% in assay [4]. Also, in assay [2], the activity change, negative = inhibition turned out to be 0.429%. The Potency result in assay [5], in assay [6], in [7], in assay [8], in assay [9] and in [10] was “inactive” each time. In addition, the Potency was 935 nM (active) in assay [11], 2090 nM (active) in [12], 2960 nM (active) in [13] and 935 nM (active) in assay [14].
`CNC(=O)CN1CCC(Oc2cc3c(Nc4cccc(Cl)c4F)ncnc3cc2OC)CC1`: the activity was -36% in [1], -23.1% in assay [3] and -49.9% in [4]. Also, the Potency in assay [2] is 42900 nM (active); in [15] it was 26.4 nM (active); in assay [11], 18.7 nM (active); in assay [13] it was 37.2 nM (active); in assay [14], 1 nM (active); in assay [16], 1 nM (active). In addition, the Potency entry in assay [5], in assay [6], in assay [7], in assay [8] and in assay [9] was “inactive” each time.
Consider `O=C(O)C1(Cc2cccc(Nc3nccs3)n2)CCC(Oc2cccc(Cl)c2F)CC1` (stereo unspecified), for which the activity is -35% in assay [1], -34.5% in assay [3] and -68.7% in assay [4]. Also, the Potency was 42900 nM (active) in assay [2]; 418 nM (active) in [15]; 166 nM (active) in assay [11]; 235 nM (active) in assay [12]; 590 nM (active) in assay [13]; 74.3 nM (active) in [16]. Moreover, the Potency entry in assay [5], in [6], in assay [7], in assay [8], in assay [9] and in [10] was “inactive” each time. In addition, the Potency entry in assay [17] was “inactive”.
Consider `N#Cc1c(O)c2c(-c3ccc(-c4ccccc4O)cc3)csc2[nH]c1=O`, for which the figures for the activity in assay [1], in [3] and in assay [4] were 1.41%, -31.1% and -7.68%, respectively. Besides, the activity change, negative = inhibition in assay [2] is 0%. Further, in assay [5], the Potency was 12.8 µM (active) and inactive. In addition, the Potency entry in assay [6], in assay [7], in assay [8], in assay [11], in [13] and in assay [14] was “inactive” throughout. Moreover, in [16], the Potency entry is “inactive”.
Consider `Nc1cccc(-c2cc3c(Oc4cccc(O)c4)ncnc3[nH]2)c1`, for which the activity was -47.2% in assay [1], -47.2% in assay [3] and -55.3% in assay [4]. Besides, the Potency was 30400 nM (active) in [2]; “inactive and 14.3 µM (active)” in assay [6]; 9470 nM (active) in [8]; 14800 nM (active) in assay [15]; 20900 nM (active) in assay [13]. The Potency entry in assay [5], in assay [7], in [9], in assay [10], in [14] and in [16] was “inactive” in each case.
Regarding `Cn1c(CNc2ccc(C(=N)N)cc2)nc2cc(C(=O)N(CCC(=O)O)c3ccccn3)ccc21`, the figures for the activity in assay [1], in assay [3] and in assay [4] were -2.15%, -1.22% and -0.426%, respectively. The activity change, negative = inhibition in [2] amounted to 1.99%. The Potency result in assay [5], in assay [6], in [7], in [8], in assay [9] and in assay [10] was “inactive” each time. In addition, the Potency result in [15], in assay [12], in assay [13], in assay [14] and in assay [16] was “inactive” in each case. Further, the Potency in assay [17] was 0.6 nM (active).
